From the supplement of paper PMC6555819 come the findings set out here.

The first assay concerns LXRa homodimer (NR concentration 270 nM). Nature of the assay: PBM binding z-score (relative to random genomic background probes); higher = stronger binding; sequences stand for … in GC…GCGATTGACAGCGTAGAATGAAGG
In short, it runs like this:
(§1)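 Probes were double-stranded and carried 34-nt variable regions with direct-repeat seeds, single-nucleotide variants, half-site ablations and random human genomic background sequences, printed on custom Agilent 4×180K protein-binding microarrays. Arrays were incubated 1 h with ligand-free nuclear receptor dimers in PBS pH 7.4, 2% milk, 0.02% Triton X-100, 1 mM DTT, 0.2 mg/mL BSA and 0.4 mg/ml salmon testes DNA. Antibodies against each partner (one per run) detected binding, and scanned fluorescence was regression-normalized. Binding z-scores use the random background probes as reference.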
Regarding TCGAGTAGGTTACCAATGGGGCAGTCAGCTTTCT, the PBM binding z-score was -0.934.
Same read-out and setting: the value for GGAACGAGGGAAAAGTTGATAGCATCTGTCGACG was -0.321; that for ATATGTAGGTTATCGGGTCATTCCGTTTGCGCAT was 1.85.
The same measure, in the same setting: under AGAATGAGGTTCCCAAAGATCAGGGAAACGCTTG stands -0.36.
Same read-out and setting: under CCTACTGGGCCAAGGTCATTGATCAGTCAAAGCA stands 1.06; under ATCTCTAGGTAAAAAGTTCAGTGAAAGAGAGGAC, 1.03.
CCTTACGGGTCACTCCAGATTATAGCATCGGAGT registered a PBM binding z-score of -0.0778.
The same measure, in the same setting: the value for AGTCAAAGTTCATCTAGGCAACGTAAGATATGCT was 4.67; that for TAGCCTAGGTCAGTCAGGGGCCAGTATAGAAAGC was -0.418.
Still for that read-out and setting: under CCGACTGGGGCAGAAAGGTTACCACACCATCCGG stands 0.0458.
Same read-out and setting: under ATATGTAGGTTACATCTGGGTCATTCAGGCTATG stands 1.05.
Regarding TCAGACAGATGAAGGTAACTCAGGTACGCAGTCG, the PBM binding z-score was -0.272.
The same measure, in the same setting: under CTCGAAAGGTCGGTTAAGGTGAGTATACGGATAA stands 0.202; under TCGAGTAGGTTAGGGGCATTCTGAATGGCGTCGA, -0.301.
Turning to GATACAGGGTCAAGGCCGGAGTACGCGTATTGAT, the PBM binding z-score was 0.0137.
The same measure, in the same setting: under GCTGCTAGGTCAACTGATGGTCAGTTAAAGCTCG stands 0.245; under ACTAGCAGGCCAAGTTTGGGCCACTCAAACAAAG, -0.865.

For the next assay, the system named is LXRb:RXRa (NR concentration 270 nM, RXRa partner concentration 90 nM). Described as above. In short, it runs like this:
as §1
Regarding AGTCAAAGTTCATCCAGGTAACGTAAGATATGCT, the PBM binding z-score is 3.62.
Still for that read-out and setting: the value for CTCGAAAGGTCGGTTGAGGTGAGTAGACGGATAA was 1.44; that for CCTTACGGGTCACGAGGTTATAGGACGACGAGCG was 3.75; that for ATCGAAAGGTCGACGAGGTGACTATACACCGTTT was 3.17.
Still for that read-out and setting: the value for AGAATGAGGTTACGAAAGATCAGGGAAACGCTTG was 2.46; that for TCTGCTAGGTTAACGATGGTCAGCTAATCTGCTA was -0.156; that for ATCGAAAGGTCGACGAGGTGAGTATTCACCGTTT was 2.63.
Same read-out and setting: the value for ATATGTAGGTAAGCTGGGGTCATTCAGACTAGGC was 4.3; that for CATACAGGGTCAGCTAGCCCAGAGTAGGGACGGC was 2.21; that for ATCGAAAGATCGAGGTGAGTATAGAGAAAGGGAA was -0.262.
TCTATTAGTTAAAGGGCAACCGACGAGTCCGTTT: the PBM binding z-score is 1.12.
Sequence CCTATTATTTGACCATAAGGGCAACCGAAGCTCG showed a PBM binding z-score of 1.02.
On the same count and under the same terms, under AATACACGGTCATCGTAGGCCAGAGTACGCACAG stands 0.586; under CGTCCAAGGGCAAAGGTCAGTGAAGAGATGACGG, 3.56.
With CCTTACGGGTCACAAGGTTATAGCACGACGAGCG, the PBM binding z-score was found to be 3.65.
The same measure, in the same setting: the value for GCGACTGGGGCATCAGCAGGTTCCCATAACTTAA was 0.0504; that for AGAACGAGGGCACGCTGAGTTTATAGCAGAGTAG was 0.283.
Take GATACAGGGTCAAGGCCAGATTACGCGTATTGAT: the PBM binding z-score was determined as 4.07.
Still for that read-out and setting: under ATACCAAGGTGAACGTGAGGTCGTTGATACTAAC stands 2.47; under CCTGCTAGGTCTTGGTCAGCTAATCTACAGTATG, -0.509; under GCTTGTAGATCAAGGTTACGAAAGACTAAGCTAA, 0.883.
CCTGCTAGGTCATGGTCAGCTACTCTACAGTATG came in with a PBM binding z-score of 1.42.
The same measure, in the same setting: the value for TCGAGTAGGTTACCAATGGGGCAGTCAGCTTTCT was 0.266.
In the case of GGAACGAGGGAAAAGTTGATAGCATCTGTCGACG, the PBM binding z-score was -0.59.
The same measure, in the same setting: under ATATGTAGGTTATCGGGTCATTCCGTTTGCGCAT stands 3.11; under AGAATGAGGTTCCCAAAGATCAGGGAAACGCTTG, -0.576.
Turning to CCTACTGGGCCAAGGTCATTGATCAGTCAAAGCA, the PBM binding z-score stood at 2.74.
On the same count and under the same terms, the value for ATCTCTAGGTAAAAAGTTCAGTGAAAGAGAGGAC was 0.921; that for CCTTACGGGTCACTCCAGATTATAGCATCGGAGT was 2.91.
Same read-out and setting: under AGTCAAAGTTCATCTAGGCAACGTAAGATATGCT stands 3.78; under TAGCCTAGGTCAGTCAGGGGCCAGTATAGAAAGC, 0.85.
Still for that read-out and setting: under CCGACTGGGGCAGAAAGGTTACCACACCATCCGG stands 0.833; under ATATGTAGGTTACATCTGGGTCATTCAGGCTATG, 2.18; under TCAGACAGATGAAGGTAACTCAGGTACGCAGTCG, 0.763.
For the sequence CTCGAAAGGTCGGTTAAGGTGAGTATACGGATAA, the PBM binding z-score stood at 1.84.
Regarding TCGAGTAGGTTAGGGGCATTCTGAATGGCGTCGA, the PBM binding z-score turned out to be 0.694.
GATACAGGGTCAAGGCCGGAGTACGCGTATTGAT yielded a PBM binding z-score of 3.51.
Sequence GCTGCTAGGTCAACTGATGGTCAGTTAAAGCTCG gave a PBM binding z-score of 2.35.
On the same count and under the same terms, the value for ACTAGCAGGCCAAGTTTGGGCCACTCAAACAAAG was -0.61.
